# Assay results: PubChem BioAssay AID1210 (NMMLSC, 2008)
# Calls of active or inactive are those of the source.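 Rule for the calls: active = blocks over 70% of labeled estradiol binding at 10 µM, or over a set limit at 100 nM; inactive = the rest.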
# Molecular target: Estrogen receptor beta (Homo sapiens) (UniProt Q92731)
# Test: ERbeta ligand binders by competition, primary screen, cell-based, Cos7 ERbeta-GFP, flow cytometry (AID 1210);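 note: 0% = DMSO vehicle wells and 100% = complete loss of labeled estradiol signal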
# Conditions: fluorescent estrogen binding, at 10 µM, active compounds read high
# Chain of Estrogen receptor beta (Homo sapiens) (Q92731 whole entry, looked up): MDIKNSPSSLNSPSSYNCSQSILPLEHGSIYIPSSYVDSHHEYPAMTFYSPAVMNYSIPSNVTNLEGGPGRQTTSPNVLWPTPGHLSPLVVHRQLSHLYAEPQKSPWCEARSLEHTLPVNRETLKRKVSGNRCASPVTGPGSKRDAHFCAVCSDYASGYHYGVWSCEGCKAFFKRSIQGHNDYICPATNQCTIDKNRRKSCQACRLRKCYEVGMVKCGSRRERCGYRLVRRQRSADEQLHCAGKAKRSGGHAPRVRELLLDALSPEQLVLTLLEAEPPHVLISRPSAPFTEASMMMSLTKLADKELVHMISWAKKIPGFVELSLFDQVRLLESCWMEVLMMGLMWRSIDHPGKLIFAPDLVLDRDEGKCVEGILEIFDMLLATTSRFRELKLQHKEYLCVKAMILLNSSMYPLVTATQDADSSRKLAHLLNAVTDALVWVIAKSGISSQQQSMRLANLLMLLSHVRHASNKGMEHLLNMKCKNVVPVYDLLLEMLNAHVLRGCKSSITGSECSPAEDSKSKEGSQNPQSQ
row,Compound,inhibition
1,CC(=O)c1sc2nc(SCC(=O)N3CCCCC3)[nH]c(=O)c2c1C,27% (inactive)
2,C/C=C(/C(=C/C)c1ccc(O)cc1)c1ccc(O)cc1,55% (active)
3,Fc1ccc2c(c1)[C@H]1OCC[C@H]1[C@@H](c1ccco1)N2,37% (inactive)
4,COc1ccc(C2Nc3ccccc3C(=O)N2c2ccc(Cl)cc2)cc1Cn1cc([N+](=O)[O-])cn1 (stereo unspecified),63% (inactive)
5,COc1ccc(Cl)cc1NC(=O)c1ocnc1C,50% (inactive)
6,Nc1ccc(N2CCN(C(=O)c3ccco3)CC2)cc1,49% (inactive)
7,COc1ccc(OC)c(C(=O)CSc2nnc(-c3ccc(OC)c(OC)c3)o2)c1,49% (inactive)
8,COCCOC(=O)c1[nH]c2c(c1C)C(=O)CC(c1ccco1)C2 (stereo unspecified),35% (inactive)
9,O=C(CSc1nnc(-c2ccc(O)cc2)n1Cc1ccccc1)NNC(=O)c1ccc(Br)cc1,31% (inactive)
10,CSc1ccccc1NC(=O)c1noc2c1CCC2,26% (inactive)
11,Cc1ccc(C)c(/C(O)=C2/C(=O)C(=O)N(CCN3CCOCC3)C2c2ccco2)c1 (stereo unspecified),23% (inactive)
12,CCc1ccc(Nc2nc(N)nc(CSc3nnnn3-c3ccccc3)n2)cc1,67% (inactive)
13,CCc1oc2ccccc2c1C(=O)c1cc(Br)c(O)c(Br)c1,45% (inactive)
14,c1coc(-c2nn3c(-c4ccco4)nnc3s2)c1,37% (inactive)
15,O=C(NNC(=O)c1ccc(SCC2CCCO2)c([N+](=O)[O-])c1)c1ccc(Cl)c([N+](=O)[O-])c1 (stereo unspecified),0% (inactive)
16,Oc1ccccc1C1=Nc2ccccc2N=C(c2cccs2)C1,19% (inactive)
